Active and inactive are the calls of the source.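 How the source made its calls: active means fluorescence slope higher than the sample average by over 3 SD (cut at about -0.22 in these data, passing the limit was not always enough); inactive means the rest.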
Molecular target: Voltage-gated potassium channel subunit beta-2 (Rattus norvegicus) (UniProt P62483)
Test: KvBeta enzyme negative modulators, primary screen, biochemical, NADPH fluorescence (AID 622);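 further: slope of raw intensity against log time taken from 70 to 1610 s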
Conditions: recombinant KvBeta, 4-cyanobenzaldehyde reduction, at 10 µM, active compounds read high

Chain of Voltage-gated potassium channel subunit beta-2 (Rattus norvegicus) (P62483 whole entry, looked up): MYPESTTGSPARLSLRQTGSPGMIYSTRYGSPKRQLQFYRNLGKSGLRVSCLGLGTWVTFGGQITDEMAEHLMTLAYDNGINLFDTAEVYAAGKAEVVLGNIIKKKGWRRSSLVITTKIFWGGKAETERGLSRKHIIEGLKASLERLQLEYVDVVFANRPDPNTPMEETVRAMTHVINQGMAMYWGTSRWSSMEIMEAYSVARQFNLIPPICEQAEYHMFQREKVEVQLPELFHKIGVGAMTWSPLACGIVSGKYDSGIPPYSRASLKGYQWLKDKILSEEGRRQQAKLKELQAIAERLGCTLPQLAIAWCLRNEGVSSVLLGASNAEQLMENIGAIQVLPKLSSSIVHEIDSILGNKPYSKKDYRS

| SMILES | fluorescence slope |
| --- | --- |
| COc1ccccc1NC(=O)C1=C(C)Nc2nnnn2C1c1ccccc1OC (stereo not given) | -0.415 (inactive) |
| CC(=O)NCCc1nc2ccccc2[nH]1 | -0.553 (inactive) |
| S=C(c1ccc(-c2cc(Cl)ccc2Cl)o1)N1CCOCC1 | -0.523 (inactive) |
| COc1ccc(Cl)cc1-c1n[nH]c(=S)o1 | -0.378 (inactive) |
| O=c1[nH]c(SCc2ccccc2Cl)nc2c1CCCC2 | -0.295 (inactive) |
| CSc1nc(C)cc(OCC(=O)N2CCOCC2)n1 | -0.451 (inactive) |
| CCOc1ccc(N(CC(=O)NC2CCCCC2)S(=O)(=O)c2c(C)noc2C)cc1 | -0.616 (inactive) |
| Oc1ccccc1-c1nnc(COc2ccc(Cl)cc2Cl)o1 | -0.54 (inactive) |
| CC(=O)NC(C)c1nc2ccccc2n1C(C)C (stereo not given) | -0.551 (inactive) |
| CC1CCCCC1NC(=O)CCCc1nc2ccccc2c(=O)[nH]1 (stereo not given) | -0.618 (inactive) |
| c1ccc(-n2ncc3c(N4CCCCC4)ncnc32)cc1 | -0.574 (inactive) |
| c1cc(CNc2ccc3c(c2)OCO3)ccn1 | -0.48 (inactive) |
| O=C(CCn1c(=O)oc2ccccc21)N1CCCCCC1 | -0.316 (inactive) |
| COc1ccccc1C(=O)N1CCN(C(=O)c2ccncc2)CC1 | -0.515 (inactive) |
| O=C(NC1CCCC1)C1CCCN(S(=O)(=O)c2cccc3cccnc23)C1 (stereo not given) | -0.594 (inactive) |
| N#Cc1c(-c2ccccc2)nc(N2CCCCCC2)[nH]c1=O | -0.41 (inactive) |
| O=C(NC1CCCCC1)n1c(=O)oc2ccc(Cl)cc21 | -0.622 (inactive) |
| O=C(Nc1ccccc1N1CCOCC1)c1ccc2ccccc2n1 | -0.39 (inactive) |
| O=C(Nc1ccc(F)cc1)N(CCCN1CCOCC1)Cc1cc2cc3c(cc2[nH]c1=O)OCO3 | -0.362 (inactive) |
| COc1c(S(=O)(=O)n2nc(C)cc2C)ccc(Cl)c1Cl | -0.434 (inactive) |

| SMILES | fluorescence slope |
| --- | --- |
| CCn1c(SCC(=O)Nc2ccc(Cl)cc2)nnc1C1CC1 | -0.608 (inactive) |
| COc1cc2cc(C(c3nnnn3C3CCCC3)N(C)C3CCCCC3)c(=O)[nH]c2cc1OC (stereo not given) | -0.465 (inactive) |
| COc1ccccc1OCCOCCn1cnc2ccccc2c1=O | -0.488 (inactive) |
| Cc1cccnc1NC(=O)CCCN1C(=O)c2ccccc2C1=O | -0.409 (inactive) |
| CCC1CCCCN1C(=O)C1CC(c2cc(Cl)c(OC)cc2OC)=NO1 (stereo not given) | -0.504 (inactive) |
| CCOCCCNC(=O)C1CCC(CNS(=O)(=O)c2cccc3nsnc23)CC1 (stereo not given) | -0.476 (inactive) |
| C=CCn1c(SCC(=O)NCC2CCCO2)nc2scc(-c3ccco3)c2c1=O (stereo not given) | -0.459 (inactive) |
| CC1=C(C)CC2C(=O)N(c3cccc4ccccc34)C(=O)C2C1 (stereo not given) | -0.569 (inactive) |
| O=C(O)c1ccc(-c2ccc(O)c(F)c2)cc1 | -0.59 (inactive) |
| COC(=O)c1ccccc1NC(=O)N1CCCC1 | -0.434 (inactive) |
| Cc1ccc(-n2c(Cn3cnc4ccccc43)nnc2SCC(=O)O)cc1 | -0.437 (inactive) |
| Cc1ccc2c(c1C)NC(=O)C2(O)CC(=O)c1ccc2c(c1)OCO2 (stereo not given) | -0.472 (inactive) |
| CC1=C(C(=O)Nc2cccnc2)C(c2ccc(C(C)C)cc2)n2ncnc2N1 (stereo not given) | -0.4 (inactive) |
| c1ccc(CCn2nnnc2CN2CCN(C3CCCC3)CC2)cc1 | -0.604 (inactive) |
| CN(C(=O)c1ccccc1Cl)c1ccccc1 | -0.561 (inactive) |
| O=S(=O)(c1ccc(-c2csc(-c3cccnc3)n2)cc1)N1CCCCC1 | -0.604 (inactive) |
| O=C(c1cnn2c(C(F)(F)F)cc(-c3ccco3)nc12)N1CCc2ccccc2C1 | -0.327 (inactive) |
| COc1ccc(CCNc2oc(COc3ccccc3Cl)nc2C#N)cc1OC | -0.462 (inactive) |
| Cc1ccc(-c2nnc(N(C)C(=O)c3ccccn3)s2)cn1 | -0.495 (inactive) |
| Cn1c(=O)c2c(-c3ccccc3)n(CCCN3CCOCC3)cc2n(C)c1=O | -0.574 (inactive) |
